What was measured:
Experiment in all cases: PBM binding z-score (relative to random genomic background probes); higher = stronger binding; sequences stand for … in GC…GCGATTGACAGCGTAGAATGAAGG
[1] = system: FXR:RXRa (NR concentration 270 nM, RXRa partner concentration 90 nM)
Procedure, shortened: (§1)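 Binding z-scores were set against random background probes. The data came from custom Agilent 4×180K protein-binding microarrays carrying double-stranded probes with 34-nt variable regions, incubated 1 h with ligand-free nuclear receptor dimers. Partner-specific antibodies detected binding, and scanned fluorescence was regression-normalized.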

[2] = system: LXRa:RXRa (NR concentration 270 nM, RXRa partner concentration 90 nM)
Procedure, shortened: as §1

[3] = system: LXRa homodimer (NR concentration 270 nM)
Procedure, shortened: as §1

[4] = system: LXRb:RXRa (NR concentration 270 nM, RXRa partner concentration 90 nM)
Procedure, shortened: as §1

[5] = system: LXRb homodimer (NR concentration 270 nM)
Procedure, shortened: as §1

[6] = system: PPARa:RXRa (NR concentration 270 nM, RXRa partner concentration 90 nM)
Procedure, shortened: as §1

[7] = system: PPARg:RXRa (NR concentration 180 nM, RXRa partner concentration 90 nM)
Procedure, shortened: as §1

[8] = system: PPARg:RXRa 270nM:90nM, anti-RXR (NR concentration 270 nM, RXRa partner concentration 90 nM)
Procedure, shortened: as §1

[9] = system: PPARg:RXRa 30nM:10nM, anti-RXR (NR concentration 30 nM, RXRa partner concentration 10 nM)
Procedure, shortened: as §1

[10] = system: PPARg:RXRa 90nM:30nM, anti-RXR (NR concentration 90 nM, RXRa partner concentration 30 nM)
Procedure, shortened: as §1

[11] = system: PPARg:RXRa DBDmut IVT, anti-RXR (DBD mutation: RXRa K156A/R161A, NR concentration 270 nM, RXRa partner concentration 90 nM)
Procedure, shortened: as §1

[12] = system: PPARg:RXRa IVT, anti-PPARg (NR concentration 270 nM, RXRa partner concentration 90 nM)
Procedure, shortened: as §1

[13] = system: PPARg DBDmut:RXRa IVT, anti-PPARg (DBD mutation: PPARg1 K132A/R137A, NR concentration 270 nM, RXRa partner concentration 90 nM)
Procedure, shortened: as §1

[14] = system: PPARg DBDmut IVT, anti-PPARg (DBD mutation: PPARg1 K132A/R137A, NR concentration 270 nM)
Procedure, shortened: as §1

[15] = system: PPARg homodimer (NR concentration 180 nM)
Procedure, shortened: as §1

[16] = system: PXR:RXRa (NR concentration 270 nM, RXRa partner concentration 90 nM)
Procedure, shortened: as §1

[17] = system: PXR homodimer (NR concentration 270 nM)
Procedure, shortened: as §1

[18] = system: RARa:RXR (NR concentration 270 nM, RXRa partner concentration 90 nM)
Procedure, shortened: as §1

[19] = system: RARa homodimer (NR concentration 270 nM)
Procedure, shortened: as §1

[20] = system: RARb:RXRa (NR concentration 270 nM, RXRa partner concentration 90 nM)
Procedure, shortened: as §1

Sequence	PBM binding z-score [1]	PBM binding z-score [2]	PBM binding z-score [3]	PBM binding z-score [4]	PBM binding z-score [5]	PBM binding z-score [6]	PBM binding z-score [7]	PBM binding z-score [8]	PBM binding z-score [9]	PBM binding z-score [10]	PBM binding z-score [11]	PBM binding z-score [12]	PBM binding z-score [13]	PBM binding z-score [14]	PBM binding z-score [15]	PBM binding z-score [16]	PBM binding z-score [17]	PBM binding z-score [18]	PBM binding z-score [19]	PBM binding z-score [20]
GCATATACGTAATACAAGGTGAAAGTCCGATTGT	0.409	0.28	0.383	0.441	0.0307	0.855	0.906	0.499	0.287	0.554	-0.0308	0.718	0.51	1.15	0.296	0.381	0.191	0.815	0.672	0.666
TCTTGTAGAGCAATAGAGGTTAAGAAAGTGCGCT	0.316	2.34	0.104	1.18	-0.745	1.92	0.157	1.31	1.69	1.55	1.71	1.36	-0.0371	0.131	-0.051	2.73	-0.322	1.25	-0.851	0.425
ATTTCTAGGTAACAAGTTCAGTGAAAGAGAGGAC	1.38	1.39	1.04	1.18	1.41	2.76	3.06	3.44	1.82	3.09	5.53	4.99	3.1	2.25	1.94	1.79	2.69	1.45	2.03	2.12
TAGCCTAGGTCAGATCGCGCCAGTATACGCTATA	1.75	0.937	-0.15	1.09	-0.19	1.63	0.856	0.842	0.125	0.595	0.721	1.46	-0.73	0.133	0.207	0.262	-0.578	0.7	-0.794	2.95
GATACAGGGTCAGCTAGAGGCCACAGTATGGAAA	4.67	3.33	-0.234	2.65	-0.958	4.64	4.12	3.58	1.09	2.68	1.47	2.57	0.921	0.377	2.57	3.94	-0.253	5.22	0.785	4.2
GATACAGGGTCAAGGCAAGAGTACGCGTATTGAT	6.93	4.47	0.251	3.95	0.189	6.03	6.09	5.4	2.18	4.16	2.89	4.14	1.59	0.74	2.69	3.78	0.428	4.61	1.12	4.62
CAAACTAGCTCACAGAGGTCAAAGTCCGTGCGTA	4.84	5.04	5.7	4.99	1.59	4.82	2.1	3.38	1.05	2.74	0.877	2.03	0.153	0.182	4.66	5.9	3.09	6.47	2.88	3.87

Source: the supplement of paper PMC6555819
